Here are results for five molecules from ChEMBL document CHEMBL3988442, “University of Dundee, Small-Polar-MMV Screening Library” (2021).

For some assays here: Potency and affinity values are given separately.

Assay [1] has as its target Protein translocase subunit SecA (Escherichia coli (strain K12)) (UniProt P10408). The assay can be described thus: Assay to Identify E. coli SecA ATPase Inhibitors. Particulars: 30 µM. In kind it is functional. More on the design: scale not given: direction of the effect not stated beside the values.
Assay [2] has as its target T1, Ubiquitin-activating enzyme e1, putative (Leishmania donovani (strain BPK282A1)) (UniProt E9BSI1).
T1 sequence (whole entry): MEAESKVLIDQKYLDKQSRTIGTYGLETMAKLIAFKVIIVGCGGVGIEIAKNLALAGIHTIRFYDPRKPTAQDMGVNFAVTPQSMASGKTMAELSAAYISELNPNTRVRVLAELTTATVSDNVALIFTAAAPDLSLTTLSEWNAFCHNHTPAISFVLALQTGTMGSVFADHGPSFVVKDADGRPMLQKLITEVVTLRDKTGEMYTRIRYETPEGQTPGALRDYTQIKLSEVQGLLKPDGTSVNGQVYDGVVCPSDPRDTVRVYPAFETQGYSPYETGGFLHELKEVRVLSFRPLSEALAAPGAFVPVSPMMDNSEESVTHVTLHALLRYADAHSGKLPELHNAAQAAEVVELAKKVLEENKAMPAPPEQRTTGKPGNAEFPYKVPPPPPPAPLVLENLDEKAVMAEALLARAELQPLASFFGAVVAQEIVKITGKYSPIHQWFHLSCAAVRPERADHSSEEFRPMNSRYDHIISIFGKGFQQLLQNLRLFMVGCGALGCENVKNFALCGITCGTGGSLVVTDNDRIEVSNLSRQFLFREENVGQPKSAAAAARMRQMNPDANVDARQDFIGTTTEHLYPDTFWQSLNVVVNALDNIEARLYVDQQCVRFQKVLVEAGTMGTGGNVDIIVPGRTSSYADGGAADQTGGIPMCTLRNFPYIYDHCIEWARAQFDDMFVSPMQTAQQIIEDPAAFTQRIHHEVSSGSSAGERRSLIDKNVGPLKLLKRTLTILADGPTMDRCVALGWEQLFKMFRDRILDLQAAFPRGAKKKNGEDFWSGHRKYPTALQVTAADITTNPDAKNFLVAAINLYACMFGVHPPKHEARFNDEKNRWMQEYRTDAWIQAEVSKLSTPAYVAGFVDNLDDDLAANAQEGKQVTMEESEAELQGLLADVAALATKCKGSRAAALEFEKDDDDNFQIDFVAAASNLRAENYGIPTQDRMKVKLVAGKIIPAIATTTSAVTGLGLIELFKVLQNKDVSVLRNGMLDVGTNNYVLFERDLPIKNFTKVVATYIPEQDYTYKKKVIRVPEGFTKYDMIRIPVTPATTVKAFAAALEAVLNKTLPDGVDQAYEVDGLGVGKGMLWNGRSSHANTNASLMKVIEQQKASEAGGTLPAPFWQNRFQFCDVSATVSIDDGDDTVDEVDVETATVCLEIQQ
The assay can be described thus: Leishmania donovani Ubiquitin Activating Enzyme (LdE1). In kind it is functional. More on the design: scale not given: direction of the effect not stated beside the values. Particulars: 30 µM.

For assay [3], the target named is T2, Aspartate--tRNA(Asp/Asn) ligase (Mycobacterium tuberculosis (strain ATCC 25618 / H37Rv)) (UniProt P9WFW3). Further: in the data most compounds retested in dose-response had high values.
T2 sequence (whole entry): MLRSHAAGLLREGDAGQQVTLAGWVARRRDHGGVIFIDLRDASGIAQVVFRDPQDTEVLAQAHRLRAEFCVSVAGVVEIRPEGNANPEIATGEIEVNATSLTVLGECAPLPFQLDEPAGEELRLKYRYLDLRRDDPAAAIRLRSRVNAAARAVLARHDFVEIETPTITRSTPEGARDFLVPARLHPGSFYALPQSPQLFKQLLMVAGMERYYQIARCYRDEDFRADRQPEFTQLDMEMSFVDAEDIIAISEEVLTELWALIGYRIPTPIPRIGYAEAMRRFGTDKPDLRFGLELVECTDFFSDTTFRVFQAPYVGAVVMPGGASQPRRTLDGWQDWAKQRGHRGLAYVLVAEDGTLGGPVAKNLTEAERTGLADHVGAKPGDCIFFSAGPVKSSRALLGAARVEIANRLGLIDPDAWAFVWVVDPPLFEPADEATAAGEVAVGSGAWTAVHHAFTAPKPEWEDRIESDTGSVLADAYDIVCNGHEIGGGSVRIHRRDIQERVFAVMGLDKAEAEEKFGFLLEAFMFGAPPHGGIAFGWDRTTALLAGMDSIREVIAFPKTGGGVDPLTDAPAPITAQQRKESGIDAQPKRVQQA
Nature of the assay: Assay for Asp RNA synthetase-1 from Mycobacterium tuberculosis. In kind it is functional. Particulars: 30 µM. More on the design: scale not given: direction of the effect not stated beside the values.

Assay [4] addresses AMP-activated protein kinase, AMPK (Homo sapiens) (UniProt P54646+O43741+P54619+Q9UGJ0+Q9Y478+Q13131+Q9UGI9). Nature of the assay: AMP-dependent Kinase enzyme assay. An in vitro enzyme assay that detects ADP turnover that is directly proportional to AMPK activity. This uses naive AMPK that is activated during the assay with MK-8722. In kind it is functional. Particulars: 30 µM. More on the design: scale not given: direction of the effect not stated beside the values.

Assay [5] concerns the target Sialic acid-binding Ig-like lectin 9 (Homo sapiens) (UniProt Q9Y336). The assay can be described thus: Hs-Siglec9 ALPHAscreen SOP 20170721. More on the design: scale not given: direction of the effect not stated beside the values. Particulars: 10 µM.
Assay [6] relates to Trypanosoma cruzi. The assay can be described thus: Trypanosoma cruzi phosphomannomutase and mannose-1-phosphate guanylyltransferase assay. Particulars: 10 µM. In kind it is functional. More on the design: scale not given: direction of the effect not stated beside the values.
For assay [7], the target named is T3, Arginase-2, mitochondrial (Homo sapiens) (UniProt P78540).
T3 sequence (whole entry): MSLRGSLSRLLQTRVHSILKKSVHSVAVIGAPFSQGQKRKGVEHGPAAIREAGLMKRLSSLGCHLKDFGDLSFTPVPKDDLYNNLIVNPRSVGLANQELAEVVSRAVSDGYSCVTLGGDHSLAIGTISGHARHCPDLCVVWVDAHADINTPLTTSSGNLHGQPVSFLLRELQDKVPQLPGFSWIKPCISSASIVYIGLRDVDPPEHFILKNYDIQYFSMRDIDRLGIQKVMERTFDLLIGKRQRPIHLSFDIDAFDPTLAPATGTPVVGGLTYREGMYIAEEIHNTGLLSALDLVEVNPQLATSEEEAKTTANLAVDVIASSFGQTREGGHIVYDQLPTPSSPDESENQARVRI
The assay can be described thus: in vitro enzyme assay to detect the production of urea directly proportional to the activity of Arginase II. In kind it is functional. Further details: scale not given: in the data most compounds retested in dose-response had high values. Particulars: 33.3 µM.

The target of assay [8] is T4, Proteasome subunit beta (Trypanosoma cruzi) (UniProt O96673).
T4 sequence (whole entry): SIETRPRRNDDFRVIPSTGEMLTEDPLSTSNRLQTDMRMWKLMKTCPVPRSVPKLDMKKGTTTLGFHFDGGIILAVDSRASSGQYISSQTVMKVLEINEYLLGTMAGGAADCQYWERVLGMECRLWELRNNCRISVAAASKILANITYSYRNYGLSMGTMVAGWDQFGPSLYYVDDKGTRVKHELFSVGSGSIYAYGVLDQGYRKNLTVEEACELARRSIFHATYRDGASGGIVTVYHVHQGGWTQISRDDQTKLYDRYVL
The assay can be described thus: Trypanosoma cruzi proteasome chymotrypsin-like activity (TcProtChymo) assay. In kind it is functional. Further details: scale not given: in the data most compounds retested in dose-response had high values. Particulars: 9.37 µM.

For assay [9], the species on record is Homo sapiens. The assay can be described thus: To identify inhibition of the IFN signalling (Jak-Stat) pathway via expression of an eGFP reporter gene under the control of an IFN-stimulated response element (ISRE) containing MxA promoter. In kind it is functional. Further details: scale not given: direction of the effect not stated beside the values. Particulars: 30 µM. (Reporter assays use an easily measured gene product as a stand-in for the process of interest.)

Assay [10] addresses Shiga toxin 2 (Escherichia coli O157:H7) (UniProt P09385+P09386). Nature of the assay: E. coli 0.157:H7 Shiga Toxin SOP - stx2 screening assay. In kind it is functional. Further details: scale not given: direction of the effect not stated beside the values. Particulars: 30 µM.
Assay [11] concerns the target T5, Tyrosyl-tRNA synthetase, putative (Trypanosoma cruzi (strain CL Brener)) (UniProt Q4DSP6).
T5 sequence (whole entry): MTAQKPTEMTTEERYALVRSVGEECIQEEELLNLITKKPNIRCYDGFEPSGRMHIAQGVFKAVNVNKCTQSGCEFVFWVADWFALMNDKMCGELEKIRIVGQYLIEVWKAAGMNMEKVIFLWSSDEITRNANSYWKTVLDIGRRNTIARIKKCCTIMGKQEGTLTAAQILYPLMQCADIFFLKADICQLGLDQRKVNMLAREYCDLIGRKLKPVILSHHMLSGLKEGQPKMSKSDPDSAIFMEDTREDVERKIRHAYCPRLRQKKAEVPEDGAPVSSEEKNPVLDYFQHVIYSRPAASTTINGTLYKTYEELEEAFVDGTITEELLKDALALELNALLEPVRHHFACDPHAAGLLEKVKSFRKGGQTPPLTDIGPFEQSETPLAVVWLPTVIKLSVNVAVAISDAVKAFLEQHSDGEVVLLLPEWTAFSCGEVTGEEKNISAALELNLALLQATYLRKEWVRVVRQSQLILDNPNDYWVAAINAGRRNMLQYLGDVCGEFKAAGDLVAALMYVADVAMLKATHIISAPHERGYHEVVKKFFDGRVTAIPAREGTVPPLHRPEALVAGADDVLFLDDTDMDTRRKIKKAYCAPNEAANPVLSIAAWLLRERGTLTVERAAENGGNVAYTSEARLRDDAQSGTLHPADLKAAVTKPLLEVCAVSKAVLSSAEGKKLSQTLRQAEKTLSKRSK
Nature of the assay: Trypanosoma cruzi tyrosyl tRNA synthetase (TcYRS) _High Tyrosine SOP. In kind it is functional. Further details: scale not given: in the data most compounds retested in dose-response had high values. Particulars: 30 µM.

In assay [12] the target is T5, Tyrosyl-tRNA synthetase, putative (Trypanosoma cruzi (strain CL Brener)). Nature of the assay: Trypanosoma cruzi tyrosyl tRNA synthetase (TcYRS) SOP. In kind it is functional. More on the design: scale not given: direction of the effect not stated beside the values. Particulars: 30 µM.
The target in assay [13] is Chromo domain-containing protein 1 (Saccharomyces cerevisiae (strain ATCC 204508 / S288c) (Baker's yeast)) (UniProt P32657). Nature of the assay: ScCHD-1 Enzyme Inhibition Assay. In kind it is functional. More on the design: scale not given: in the data most compounds retested in dose-response had high values. Particulars: 30 µM.
Sequence of Chromo domain-containing protein 1 (Saccharomyces cerevisiae (strain ATCC 204508 / S288c) (Baker's yeast)) (P32657 whole entry, the tested form may be a part): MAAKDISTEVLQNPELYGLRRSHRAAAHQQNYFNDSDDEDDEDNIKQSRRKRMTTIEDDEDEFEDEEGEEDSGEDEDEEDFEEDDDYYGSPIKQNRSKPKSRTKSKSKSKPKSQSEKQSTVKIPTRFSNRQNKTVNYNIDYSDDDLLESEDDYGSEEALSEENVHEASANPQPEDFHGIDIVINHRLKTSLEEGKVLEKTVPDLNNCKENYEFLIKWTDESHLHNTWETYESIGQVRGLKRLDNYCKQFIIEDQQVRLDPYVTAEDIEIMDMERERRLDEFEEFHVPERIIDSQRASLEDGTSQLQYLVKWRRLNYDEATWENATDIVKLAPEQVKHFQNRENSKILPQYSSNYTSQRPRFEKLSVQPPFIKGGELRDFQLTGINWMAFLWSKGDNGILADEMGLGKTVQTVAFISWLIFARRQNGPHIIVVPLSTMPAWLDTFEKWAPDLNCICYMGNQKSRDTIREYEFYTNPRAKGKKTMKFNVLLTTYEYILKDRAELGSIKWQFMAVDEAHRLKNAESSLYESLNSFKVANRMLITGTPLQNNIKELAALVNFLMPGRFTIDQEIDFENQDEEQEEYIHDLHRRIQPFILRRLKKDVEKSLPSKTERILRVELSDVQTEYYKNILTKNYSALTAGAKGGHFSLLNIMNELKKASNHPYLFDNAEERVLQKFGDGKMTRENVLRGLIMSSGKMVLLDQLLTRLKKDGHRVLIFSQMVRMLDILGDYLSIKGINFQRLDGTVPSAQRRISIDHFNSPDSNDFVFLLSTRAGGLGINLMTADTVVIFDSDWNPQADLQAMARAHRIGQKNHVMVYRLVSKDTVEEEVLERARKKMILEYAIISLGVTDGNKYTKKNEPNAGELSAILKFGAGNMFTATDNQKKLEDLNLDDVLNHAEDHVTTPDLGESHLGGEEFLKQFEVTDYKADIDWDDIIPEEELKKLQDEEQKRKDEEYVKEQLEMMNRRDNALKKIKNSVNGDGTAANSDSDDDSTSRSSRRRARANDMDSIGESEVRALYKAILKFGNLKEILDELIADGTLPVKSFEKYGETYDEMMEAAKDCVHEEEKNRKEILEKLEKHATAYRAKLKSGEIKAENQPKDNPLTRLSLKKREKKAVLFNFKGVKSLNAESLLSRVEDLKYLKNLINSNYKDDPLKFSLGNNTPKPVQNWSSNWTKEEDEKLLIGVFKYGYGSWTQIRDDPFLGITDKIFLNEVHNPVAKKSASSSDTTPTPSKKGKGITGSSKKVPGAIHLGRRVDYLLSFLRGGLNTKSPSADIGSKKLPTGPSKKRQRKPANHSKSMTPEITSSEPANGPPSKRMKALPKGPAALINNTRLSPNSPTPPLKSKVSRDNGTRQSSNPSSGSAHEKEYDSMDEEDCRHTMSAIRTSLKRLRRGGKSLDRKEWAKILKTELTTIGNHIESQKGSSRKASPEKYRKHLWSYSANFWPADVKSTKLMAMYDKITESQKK
For assay [14], the target named is T6, Methionyl-tRNA synthetase, putative (Leishmania donovani (strain BPK282A1)) (UniProt E9BF75).
T6 sequence (whole entry): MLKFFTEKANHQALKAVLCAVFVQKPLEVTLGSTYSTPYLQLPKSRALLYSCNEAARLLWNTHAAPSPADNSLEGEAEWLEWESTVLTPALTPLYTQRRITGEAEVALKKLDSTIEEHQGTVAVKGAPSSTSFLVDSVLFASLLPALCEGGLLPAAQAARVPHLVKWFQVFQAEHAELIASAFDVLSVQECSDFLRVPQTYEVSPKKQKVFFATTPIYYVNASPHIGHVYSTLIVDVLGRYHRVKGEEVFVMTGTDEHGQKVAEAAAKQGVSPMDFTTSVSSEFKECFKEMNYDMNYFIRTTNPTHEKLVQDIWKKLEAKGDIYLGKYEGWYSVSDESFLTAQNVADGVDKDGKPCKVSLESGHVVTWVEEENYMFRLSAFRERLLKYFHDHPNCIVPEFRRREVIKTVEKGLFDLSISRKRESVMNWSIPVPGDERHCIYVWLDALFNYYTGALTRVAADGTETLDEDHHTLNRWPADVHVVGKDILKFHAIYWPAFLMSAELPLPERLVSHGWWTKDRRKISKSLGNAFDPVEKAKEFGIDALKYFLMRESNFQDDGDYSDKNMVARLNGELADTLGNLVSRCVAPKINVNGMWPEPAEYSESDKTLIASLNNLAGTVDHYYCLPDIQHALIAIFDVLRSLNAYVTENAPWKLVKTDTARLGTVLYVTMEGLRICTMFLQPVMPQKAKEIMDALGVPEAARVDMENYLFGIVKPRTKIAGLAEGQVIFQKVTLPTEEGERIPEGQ
Nature of the assay: Leishmania donovani Methionine tRNA synthetase (LdMetRS):v7. Dose response assay. In kind it is functional. Further details: conc 80 nM, time 150 minutes.

Sequence of Sialic acid-binding Ig-like lectin 9 (Homo sapiens) (Q9Y336 whole entry): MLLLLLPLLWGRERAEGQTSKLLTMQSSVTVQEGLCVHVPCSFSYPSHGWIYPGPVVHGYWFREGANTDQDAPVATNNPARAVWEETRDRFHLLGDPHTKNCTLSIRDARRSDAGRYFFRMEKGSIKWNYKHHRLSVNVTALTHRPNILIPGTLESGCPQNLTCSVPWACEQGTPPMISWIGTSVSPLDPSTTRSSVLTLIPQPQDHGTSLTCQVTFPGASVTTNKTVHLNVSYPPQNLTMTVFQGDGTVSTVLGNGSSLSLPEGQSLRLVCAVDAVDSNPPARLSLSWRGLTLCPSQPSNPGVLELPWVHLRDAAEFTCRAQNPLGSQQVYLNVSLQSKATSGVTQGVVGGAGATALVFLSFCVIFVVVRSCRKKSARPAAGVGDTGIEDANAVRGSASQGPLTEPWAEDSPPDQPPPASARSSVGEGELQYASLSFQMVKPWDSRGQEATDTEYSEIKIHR
Sequence of Protein translocase subunit SecA (Escherichia coli (strain K12)) (P10408 whole entry): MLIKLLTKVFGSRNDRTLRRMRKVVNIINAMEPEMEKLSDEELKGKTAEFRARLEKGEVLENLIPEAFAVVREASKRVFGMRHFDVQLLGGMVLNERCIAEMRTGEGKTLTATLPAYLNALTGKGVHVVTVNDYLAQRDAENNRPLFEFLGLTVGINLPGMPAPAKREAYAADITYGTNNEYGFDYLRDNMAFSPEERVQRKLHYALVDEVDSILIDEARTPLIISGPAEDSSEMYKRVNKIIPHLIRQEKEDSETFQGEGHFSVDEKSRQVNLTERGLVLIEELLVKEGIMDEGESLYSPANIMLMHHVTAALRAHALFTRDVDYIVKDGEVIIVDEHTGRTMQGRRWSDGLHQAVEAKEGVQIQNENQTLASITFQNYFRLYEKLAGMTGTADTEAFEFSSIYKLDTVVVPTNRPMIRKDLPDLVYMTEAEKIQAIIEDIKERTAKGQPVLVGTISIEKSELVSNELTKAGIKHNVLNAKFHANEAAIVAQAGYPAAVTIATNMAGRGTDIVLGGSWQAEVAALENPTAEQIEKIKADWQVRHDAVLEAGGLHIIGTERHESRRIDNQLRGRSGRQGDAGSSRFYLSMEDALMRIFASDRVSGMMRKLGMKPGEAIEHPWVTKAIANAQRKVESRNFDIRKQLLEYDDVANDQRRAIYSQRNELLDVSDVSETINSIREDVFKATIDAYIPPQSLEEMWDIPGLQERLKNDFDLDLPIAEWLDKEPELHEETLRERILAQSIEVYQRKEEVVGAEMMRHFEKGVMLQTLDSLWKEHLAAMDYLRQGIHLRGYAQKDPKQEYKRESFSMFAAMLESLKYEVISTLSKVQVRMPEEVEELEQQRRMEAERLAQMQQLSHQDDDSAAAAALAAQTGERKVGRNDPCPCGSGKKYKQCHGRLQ

`Cn1cc(N2C(=O)CC[C@@H]3[C@H]2CCN3Cc2ccncc2)cn1`: the Percent Effect in [1] was -1.29%; in assay [2] it was 2.67%; in assay [3] it was -1.89%; in assay [4] it was -2.47%; in assay [5], 5.41%; in assay [6], -0.193%. Further, the Percent Effect in assay [7] was -56.1%; in [8], 9.06%; in [9], -8.54%; in [10], -20.8%; in assay [11], 5.21%; in assay [12], 12.5%. The Percent Effect in assay [13] is -7.17%.
For `O=C1CSC(c2ccsc2)c2sccc2N1` (configuration not stated), the Percent Effect in assay [1] is -4.83%; in assay [2] it was -57.3%; in assay [3], 4.27%; in [4], 7.24%; in assay [5] it was 10.3%; in [6], -3.34%. The Percent Effect is -4.4% in assay [7]; 7.21% in assay [8]; 6.1% in [9]; 5.43% in [10]; -1.06% in [11]; -2.56% in assay [12]. Also, the Percent Effect in [13] was found to be 106%.
`Clc1cc(Cl)cc(CNCCc2ccccc2)c1` had a PXC50 in assay [14] (BOTTOM -4.203249798, HILLSLOPE 1.160005452, MAX_EFFECT 61.75908222, TOP 67.85944211) of 3.6.
`Clc1cc(CN2CCCN3CCCC3C2)c2ncccc2c1` (configuration not stated): the PXC50 turned out to be 4.18 in assay [14] (BOTTOM 3.20477061, HILLSLOPE 1.084567425, MAX_EFFECT 62.37623762, TOP 100.0); 4.08 in [14] (BOTTOM 6.472550683, HILLSLOPE 0.834102773, MAX_EFFECT 67.39130435, TOP 100.0); 4.1 in assay [14] (BOTTOM 6.940148658, HILLSLOPE 1.034617946, MAX_EFFECT 59.85663082, TOP 100.0).
Turning to `Oc1cc(Cl)cc(Cl)c1`, the PXC50 in [14] (MAX_EFFECT 13.49809886) and in assay [14] (MAX_EFFECT 17.06263499) was below 3 throughout.
